Results taken from PubChem BioAssay (NCI).
Several values for one entry are separate records, joined by “and”; a condition that tells them apart may be missing. Equal entries are not always repeated. About 83,000 compounds went through this panel and 20% of them were active in at least one assay; those are over-represented in the sample as a whole.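 Values shown are percent growth following 48 h exposure of cells in 96-well plates to a single concentration of compound; below 10 was considered active.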 Activity calls are given as the source filed them.

Key:
Assay in all cases: NCI-60 one-dose screen, 48 h (100 = growth as untreated, 0 = no growth, -100 = all killed)
Settings in all cases: 10 µM unless noted
[1] = tested on: SK-MEL-2 melanoma
[2] = tested on: EKVX NSCLC
[3] = tested on: SN12C renal
[4] = tested on: UO-31 renal
[5] = tested on: TK-10 renal
[6] = tested on: ACHN renal
[7] = tested on: CAKI-1 renal
[8] = tested on: A498 renal
[9] = tested on: CCRF-CEM leukemia
[10] = tested on: MOLT-4 leukemia

Measured: growth

O=C(Nc1ccc(-c2ccc3c(c2)NC(=O)/C3=C\c2ccc[nH]2)cc1)Nc1cccc(Cl)c1
active: [1] -52.8% | [2] -19.6% | [5] -12.1% | [6] -19.6% | [7] -14.9% | [10] 5.1%
inactive: [3] 40.7% | [4] 10.5% | [8] 21.6% | [9] 13.7%

N/C(=N\c1nc2ccccc2s1)NC(=O)Nc1ccccc1F
inactive: [1] 11% | [2] 37% | [3] 26.4% | [4] 34.3% | [5] 38.4% | [6] 47.8% | [7] 18.6% | [8] 78.4% | [10] 21.1%
active: [9] 5.96%

O=C(NNC(=O)c1ccc(OCc2nc3ccc(Cl)cc3[nH]2)cc1)Nc1ccc(Cl)c(C(F)(F)F)c1
inactive: [1] 109% | [2] 69.6% | [3] 64.9% | [4] 82.8% | [5] 116% | [6] 75.3% | [7] 81% | [8] 154% | [9] 48.9% | [10] 60.6%

O=C(Nc1nc2ccccc2s1)Nc1ccccc1Cl
inactive: [1] 99.9% | [2] 64.5% | [3] 83.9% | [4] 66.8% | [5] 84.7% | [6] 49.3% | [7] 45.2% | [8] 162% | [9] 97.5% | [10] 107%

Cc1ccc(C(=O)Nc2cc(-c3ccncc3)cc(C(F)(F)F)c2)cc1C#Cc1cnc2cccnn12
inactive: [1] 37.9% | [2] 64.3% | [3] 34.8% | [4] 31.4% | [5] 63.7% | [6] 46.6% | [7] 40.8% | [8] 48.9% | [9] 30% | [10] 31.3%

CNS(=O)(=O)N1CCc2c(Br)c3c(c(OC)c2C1CCc1ccccc1)OCO3 (stereo not given)
inactive: [9] 12.4%
active: [1] -66.2% | [2] -6.87% | [3] -88.8% | [4] -20.1% | [5] -0.435% | [6] 0.33% | [7] 5.41% | [8] -69.5% | [10] 1.16%

COc1ccc2nc(NC(=O)c3ccc(N(C)C)cc3)sc2c1
inactive: [1] 88.8% | [2] 63.4% | [3] 85.6% | [4] 46.7% | [5] 115% | [6] 77.5% | [7] 79.6% | [8] 95.6% | [9] 47.7% | [10] 43.1%

O=C(CSc1nc2ccccc2c(=O)[nH]1)Nc1ccccc1C(=O)O
inactive: [1] 116% | [2] 92.3% | [3] 98.9% | [4] 71.8% | [5] 116% | [6] 89.3% | [7] 89.9% | [8] 216% | [9] 90.5% | [10] 97%

FC(F)(F)c1cc2c(Cl)ncnc2n1CCC1CCOCC1
inactive: [2] 77% | [3] 40.7% | [5] 98.3% | [7] 80.3% | [8] 97.8%
active: [1] -91.2% | [4] -92.9% | [6] -44.2% | [9] -14.5% | [10] -38.4%

CN(C(=O)CN1C(=O)/C(=C/c2ccco2)SC1=S)C1CCS(=O)(=O)C1 (stereo not given)
inactive: [1] 98.5% | [2] 97.9% | [3] 104% | [4] 87.8% | [5] 122% | [6] 106% | [7] 93.5% | [8] 103% | [9] 80.3% | [10] 100%

COc1ccc(NC(=O)NN2C(=O)c3ccccc3N(C)C2c2ccc(OC)cc2)cc1 (stereo not given)
inactive: [1] 95.3% | [2] 100% | [3] 103% | [4] 75.3% | [5] 97.2% | [6] 106% | [7] 92.7% | [8] 108% | [9] 98.7% | [10] 96.4%

COc1ccc2[nH]c(=O)cc(-n3ncc(C(=O)/C=C/c4cc(OC)c(OC)c(OC)c4)c3C)c2c1
active: [1] -28.3% | [3] 7.21% | [4] -36.2% | [6] -14.9% | [8] 0.493% | [9] -20.4% | [10] -7.45%
inactive: [2] 11% | [5] 40.9% | [7] 14.6%

COc1ccccc1Nc1nnc(-c2c[nH]c3ccccc23)o1
active: [1] -13.6% | [9] 8.16% | [10] 1.78%
inactive: [2] 10.2% | [3] 14.5% | [4] 32.5% | [5] 22.8% | [6] 23.1% | [7] 22% | [8] 81.9%

O=C(/C=C1\C(=O)N(Cc2ccccc2)c2ccccc21)c1cc2ccccc2oc1=O
inactive: [1] 109% | [2] 79.6% | [3] 93% | [4] 42.9% | [5] 84.6% | [6] 17.9% | [7] 69.9% | [8] 144% | [9] 43.6% | [10] 31.9%

O=C1C=CC(=CC=C2N(Cc3ccc4ccccc4c3)c3ccccc3N2Cc2ccc3ccccc3c2)C=C1
6.94% (active) and 13.3% (inactive): [3]
active: [1] -12.8% and -12.7%
inactive: [2] 33.7% and 32.9% | [4] 103% and 98.5% | [5] 63.6% and 74% | [6] 77.2% and 78.6% | [7] 77.6% and 70.8% | [8] 106% and 109% | [9] 21.7% and 10.9% | [10] 22.5% and 17.6%

COc1cc(CNC(=O)C[C@H](C)CCC=C(C)C)ccc1OCc1cn(-c2ccc(Cl)c(Cl)c2)nn1
inactive: [1] 93.7% | [2] 77.2% | [3] 38.2% | [4] 60.8% | [5] 90.7% | [6] 71.5% | [7] 64% | [8] 79.9% | [9] 84.5% | [10] 68.7%

C[C@@H](Nc1c(C#N)cnc2ccc(-c3cnc4[nH]ncc4c3)cc12)c1ccccc1
inactive: [3] 11.3%
active: [1] -24.8% | [2] -31.9% | [4] 8.19% | [5] -6.48% | [6] 4.37% | [7] 4.1% | [8] -40.2% | [9] 0.263% | [10] -34.5%

COc1ccc(-c2cc(C(=O)OCc3ccc(Br)cc3)nn2-c2ccc(S(C)(=O)=O)cc2)cc1OC
inactive: [1] 95% | [2] 76.1% | [3] 78.3% | [4] 42.4% | [5] 75.5% | [6] 85.1% | [7] 83.5% | [8] 70.3% | [9] 84.2% | [10] 64.5%

COc1ccc(N=Nc2c(N)nn3c(-c4cc5cc(Br)ccc5oc4=O)ccnc23)cc1
active: [4] 8.11% | [6] -21.2%
inactive: [1] 29.6% | [2] 34.8% | [3] 17.6% | [5] 62% | [7] 12% | [8] 36.1% | [9] 96.2% | [10] 85.6%

CNc1nc2ccccc2n2c(-c3ccc(O)c(O)c3)cnc12
active: [1] 3.66% | [3] 4.03% | [4] 1.12% | [6] 6.64% | [7] 3.52%
inactive: [2] 16.3% | [5] 62.8% | [8] 92.4% | [9] 14.9% | [10] 11%

CSc1ccc(OCc2nc3ccccc3n2-c2cccc(NS(C)(=O)=O)c2)cc1
inactive: [1] 104% and 107% | [2] 103% and 81.3% | [3] 118% and 96.6% | [4] 59.5% and 78.4% | [5] 118% and 128% | [6] 90.8% and 94.9% | [7] 76.7% and 85% | [8] 137% and 153% | [9] 96.7% and 98.6% | [10] 96.7% and 97.4%

O=C(c1ccc(Cl)cc1)C1[C@H](c2ccccc2Cl)[C@@H](c2ccccc2)NC12C(=O)Nc1ccc(Br)cc12 (stereo not given in full)
active: [1] -89.9% | [2] -42.2% | [3] -83.9% | [4] -97.5% | [5] -2.31% | [6] -69.2% | [7] -47.6% | [8] -48% | [9] -13.5% | [10] -24.5%

Cn1cc(-c2cc3nc(-c4cn(C)c5ncccc45)cc(N)n3n2)c2cc(F)ccc21
inactive: [1] 83.9% | [2] 69.8% | [3] 51.2% | [4] 52.6% | [5] 74.6% | [6] 17.6% | [7] 12.8% | [8] 138% | [9] 38.6% | [10] 55.5%

Cc1ccc(-c2cc(C(=O)N=Nc3c(O)[nH]c4ccc(F)cc34)c3ccccc3n2)cc1
inactive: [1] 107% | [2] 29.8% | [3] 18.1% | [4] 77.5% | [5] 106% | [6] 42.8% | [7] 62.9% | [8] 187% | [9] 92.4% | [10] 65.3%

Cn1cc(-c2cc(N)n3nc(-c4c[nH]c5ccc(Cl)cc45)cc3n2)c2cc(Br)cnc21
active: [1] -49.9% | [2] 0.312% | [4] -39.3% | [5] -53.1% | [6] -76.3% | [7] -63% | [9] -66.1% | [10] -56.2%
inactive: [3] 42.5% | [8] 29%

C=CC[n+]1cccc2c3ccccc3ccc21
inactive: [1] 63.3% | [2] 23.7% | [4] 56.5% | [5] 67.1% | [6] 88% | [7] 60.6% | [8] 48.6% | [9] 47.3% | [10] 47.9%
active: [3] 8.67%
